Bioassay records (PubChem BioAssay)
Shown are actives, neighbours in structure and some others; about 3.5% of the full set was active somewhere.
GPR151 activ – activators of human GPR151; PathHunter beta-arrestin GPR151 cells, luminescence; Q8TDV0; activation, % at 11.2 µM; hit rate 1% among 650,000; in the data active = activation above about 4.9%;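 note: 0% = median of compound wells and 100% = cells with positive control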
MITF inh – human MITF inhibition, primary screen. O75030. AlphaScreen MITF homodimerization, bead proximity signal. inhibition, % at 2.6 µM. hit rate 0.91% among 650,000. AID 1259374; in the data active = inhibition above about 50%;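 note: 0% = vehicle wells with protein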
FBW7 activator – human FBW7 E3 ligase activation, primary screen; AlphaScreen FBW7–phospho-cyclin E peptide binding, activator screen; hit rate 0.13% among 650,000; Q969H0; normalized activity (activation), % at 26.1 µM; in the data active = normalized activity above about 1.9%;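 note: purified mutant Fbw7 with reduced substrate affinity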
Target sequence (Q969H0 whole entry, looked up): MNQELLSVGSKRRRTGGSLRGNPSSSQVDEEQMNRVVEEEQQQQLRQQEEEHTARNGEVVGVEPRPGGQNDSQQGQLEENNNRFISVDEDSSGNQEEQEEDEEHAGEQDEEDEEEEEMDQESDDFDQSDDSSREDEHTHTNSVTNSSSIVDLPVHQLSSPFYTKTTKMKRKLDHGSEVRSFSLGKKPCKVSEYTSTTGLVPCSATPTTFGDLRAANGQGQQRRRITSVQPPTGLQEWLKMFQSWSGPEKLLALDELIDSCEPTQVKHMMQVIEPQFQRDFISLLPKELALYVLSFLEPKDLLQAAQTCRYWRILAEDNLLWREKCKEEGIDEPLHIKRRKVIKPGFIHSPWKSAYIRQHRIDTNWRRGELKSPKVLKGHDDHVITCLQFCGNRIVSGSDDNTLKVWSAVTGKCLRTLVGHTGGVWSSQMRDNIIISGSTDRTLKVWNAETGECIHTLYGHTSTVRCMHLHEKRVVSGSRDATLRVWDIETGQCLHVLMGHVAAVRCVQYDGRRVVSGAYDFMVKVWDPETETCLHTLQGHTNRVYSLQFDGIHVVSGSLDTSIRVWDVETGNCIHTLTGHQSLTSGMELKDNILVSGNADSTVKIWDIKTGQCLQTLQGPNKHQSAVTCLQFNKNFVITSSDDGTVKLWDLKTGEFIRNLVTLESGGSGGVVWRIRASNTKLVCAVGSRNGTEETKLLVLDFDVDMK
TEAD-YAP block – TEAD-YAP interaction inhibition; HEK-TIYL cells, TEAD-Gal4/YAP UAS-luciferase luminescence; inhibition, % at 9.12 µM; hit rate 1.4% among 640,000; in the data active = inhibition above about 32%;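 note: 0% = median of test compound wells and 100% = reference inhibitor wells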
MITF confirm – confirmation of human MITF inhibitors. shares compounds with MITF inh. hit rate 16% among 4,700. AlphaScreen MITF homodimerization, biotin/His-MITF beads. inhibition, % at 2.6 µM;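 active = inhibition above a cutoff derived from the DMSO control wells, cut at about 28% in these data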;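 note: 0% = MITF dimer wells with DMSO only; inhibitors lower the bead chemiluminescence by keeping MITF from dimerizing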
AlphaScreen DR – AlphaScreen optical interference, dose response counter-screen; shares compounds with MITF inh; AlphaScreen optical interference counterscreen, cell-free; IC50, µM; hit rate 6% among 480; call rule not given here
AlphaScreen intf2 – optically interferes with AlphaScreen signal; shares compounds with MITF inh; LysRS AlphaScreen counterscreen, signal interference, triplicate; inhibition, % at 2.6 µM; hit rate 7.6% among 4,700; AID 1259376;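 active = inhibition above a cutoff derived from the DMSO control wells, cut at about 30% in these data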
* marks the source's active call; other numbers are inactive results.

For O=Cc1cccn1-c1ccc(C(=O)O)cc1 the results were GPR151 activ 1.0, MITF inh 66.7*, FBW7 activator -0.2, TEAD-YAP block -3.5, MITF confirm 63.8*, AlphaScreen DR >6.48 and AlphaScreen intf2 -5.1.
For O=C(NCc1cccc(C(F)(F)F)c1)c1csc(Nc2ccc(C(F)(F)F)cc2)n1 the results were GPR151 activ 1.3, MITF inh -11.4, FBW7 activator 0.0 and TEAD-YAP block -5.7.
Screening CC1CN(CC(=O)N(C)CC2CCCCO2)Cc2cc(Cl)ccc2O1 (stereo not given) returned GPR151 activ 2.1, MITF inh 55.4*, FBW7 activator 0.0, TEAD-YAP block 4.5, MITF confirm -4.2 and AlphaScreen intf2 -1.0.
`CC[C@H](C)[C@@H]1NC(=O)[C@H]2CN(C(=O)Nc3cccc(F)c3)CCN2C1=O` gave GPR151 activ -0.5, MITF inh 58.1*, FBW7 activator -0.1, TEAD-YAP block 6.3, MITF confirm 74.7*, AlphaScreen DR >6.48 and AlphaScreen intf2 4.0.
O=C(NO)c1nc[nH]c1C(=O)NO was read as GPR151 activ -2.1, MITF inh 98.4*, FBW7 activator -0.2, TEAD-YAP block -1.4, MITF confirm 98.9* and AlphaScreen intf2 100.6*.
Screening CC(NC(=O)COc1ccccc1C#N)c1ccccc1 (stereo not given) returned GPR151 activ -1.0, MITF inh -5.9, FBW7 activator 0.3 and TEAD-YAP block 3.3.
Screening CCOC(=O)C1=C(C)NC2=C(C(=O)C(C(=O)OCC)C(c3ccc(OC)cc3)C2)C1c1cc(OC)ccc1OC (stereo not given) returned GPR151 activ 0.4, MITF inh 115.9*, FBW7 activator -0.2, TEAD-YAP block 0.0, MITF confirm -10.1 and AlphaScreen intf2 -6.9.
`COc1ccccc1N(CN1C(=O)c2ccccc2C1=O)C(=O)C(F)(F)F` gave GPR151 activ -0.4, MITF inh 6.1, FBW7 activator -0.1 and TEAD-YAP block 9.5.
For CCOC(=O)Cc1c(C)nc(C)[nH]c1=O the results were GPR151 activ -1.3, MITF inh 5.6, FBW7 activator 0.0 and TEAD-YAP block 18.7.
For Fc1ccc(N2CCN(Cc3ccc(Br)o3)CC2)cc1 the results were GPR151 activ 1.7, MITF inh 50.6*, FBW7 activator 0.1, TEAD-YAP block 0.0, MITF confirm 3.3 and AlphaScreen intf2 5.7.
For CC(=O)N1CCc2c(sc(NC(=O)CSc3ccccc3)c2C(N)=O)C1 the results were GPR151 activ 4.0, MITF inh 13.1, FBW7 activator 0.0 and TEAD-YAP block -4.7.
CC(=O)Oc1ccc(/C=c2/sc3nc(=O)c(Cc4ccc(F)cc4)nn3c2=O)cc1 was read as GPR151 activ 1.1, MITF inh -1.1, FBW7 activator 0.0 and TEAD-YAP block 10.7.
For COc1ccc(/C=C2\N=C(c3ccc(Cl)c(Cl)c3)OC2=O)cc1 the results were GPR151 activ -0.3, MITF inh -11.4, FBW7 activator -0.1 and TEAD-YAP block 8.2.
Screening COc1ccccc1C(=O)NC(=S)Nc1ccccc1C(=O)O returned GPR151 activ -2.0, MITF inh -4.4, FBW7 activator 0.1 and TEAD-YAP block 22.0.
COCCNc1ncnc2c1cnn2C was read as GPR151 activ -1.3, MITF inh 21.8, FBW7 activator 0.6 and TEAD-YAP block 0.6.
For C[C@@H]1NC(=O)[C@H]2CN(C(=O)NCc3ccccc3)CCN2C1=O the results were GPR151 activ 0.2, MITF inh 71.1*, FBW7 activator -0.4, TEAD-YAP block -2.3, MITF confirm 74.8*, AlphaScreen DR >6.48 and AlphaScreen intf2 -11.1.
For CCOC(=O)c1ccc(NC(=S)NC(C)CC)cc1 (stereo not given) the results were GPR151 activ -1.1, MITF inh 0.9, FBW7 activator 0.1 and TEAD-YAP block -23.0.
`Brc1ccc(CN2CCN(c3ccccn3)CC2)o1` gave GPR151 activ -0.7, MITF inh 52.1*, FBW7 activator 0.7, TEAD-YAP block 5.3, MITF confirm 6.3 and AlphaScreen intf2 2.5.
For COC(=O)c1ccc(OCCOCCN2CC(C)OC(C)C2)cc1 (stereo not given) the results were GPR151 activ -0.2, MITF inh 51.5*, FBW7 activator 0.0, TEAD-YAP block 9.6, MITF confirm -6.9 and AlphaScreen intf2 -8.0.
Screening O=C(O)c1cccc2c1NC(c1ccc(Br)cc1)C1CC=CC21 (stereo not given) returned GPR151 activ 0.5, MITF inh 27.5, FBW7 activator 0.0 and TEAD-YAP block 1.9.
O=C(CN1CCN(Cc2ccc(Cl)cc2)C1=O)NCc1ccc2c(c1)OCO2 was read as GPR151 activ 0.3, MITF inh -5.3, FBW7 activator -0.3 and TEAD-YAP block 6.5.
`c1ccc(COc2ccccc2OCCNCCN2CCOCC2)cc1` gave GPR151 activ -1.1, MITF inh 65.6*, FBW7 activator -0.1, TEAD-YAP block 6.4, MITF confirm -5.7 and AlphaScreen intf2 11.2.
Fc1cc(-c2nc(Nc3ccc(-n4cnc(N5CCOCC5)n4)cc3)ncc2F)cc(N2CCOCC2)c1 was read as GPR151 activ -0.4, MITF inh 1.2, FBW7 activator -0.2 and TEAD-YAP block 14.2.
`COc1cccc(CN2CCN(S(=O)(=O)Cc3ccccc3)CC2)c1` gave GPR151 activ -0.2, MITF inh 68.2*, FBW7 activator 0.4, TEAD-YAP block 1.0, MITF confirm 4.3 and AlphaScreen intf2 14.4.
Screening CCC(=O)N1CCc2cc(-c3nc(N)sc3C)ccc21 returned GPR151 activ -2.0, MITF inh 14.1, FBW7 activator 0.0 and TEAD-YAP block 10.2.
C/C=C/c1ccc(OCCn2cncn2)c(OC)c1 was read as GPR151 activ 0.0, MITF inh 54.6*, FBW7 activator -0.3, TEAD-YAP block -4.8, MITF confirm 12.7 and AlphaScreen intf2 17.4.
CS(=O)(=O)Nc1ccc(-c2nnc(SCC(=O)Nc3ccccc3Cl)o2)cc1 was read as GPR151 activ 1.5, MITF inh -4.6, FBW7 activator 0.0 and TEAD-YAP block -27.3.
CN1CC[C@H](Oc2cc(-c3cn[nH]c3)ccc2NC(=O)OCc2ccccc2)C1 was read as GPR151 activ -1.2, MITF inh 53.2*, FBW7 activator 1.2, TEAD-YAP block 9.1, MITF confirm 57.2*, AlphaScreen DR >6.48 and AlphaScreen intf2 -4.7.
Cc1ccc2c(c1)CN(CCNC(=O)CCc1ccco1)CC(C)O2 (stereo not given) was read as GPR151 activ 0.7, MITF inh 12.9, FBW7 activator 0.0 and TEAD-YAP block -0.2.
`COC(=O)c1ccc(NS(=O)(=O)c2cc(C(=O)OC)ccc2C(=O)OC)cc1` gave GPR151 activ -0.4, MITF inh 9.4, FBW7 activator 0.2 and TEAD-YAP block 2.6.
